In the library only some 3.2% were active in any assay of this set; here they are far more common.
BRCT PPI green: blocks human BRCA1 BRCT binding to phosphopeptide, green readout. P38398. BRCA1 BRCT-phosphopeptide binding, green fluorescence polarization. Potency, µM (top dose mostly 76.9 µM), most hits filed as inhibitors. 0.05% of 75,000 active
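Compounds were incubated for 12 min at room temperature with a complex of 100 nM fluorescein-tagged pBACH1 decapeptide and 250 nM His-tagged BRCT protein. Buffer was phosphate pH 7.3 with EDTA, DTT and Tween 20. Disruption of binding lowers the polarization signal.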
BRCT inh red: inhibitors of human BRCA1 BRCT-phosphoprotein interaction (red fluorophore); P38398; BRCT-phosphopeptide binding, red fluorescence polarization; Potency, µM (top dose mostly 76.9 µM), most hits filed as inhibitors; 0.03% of 75,000 active; AID 892
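Rhodamine-labelled pBACH1 10-mer (100 nM) bound to BRCT domain (100 nM) at pH 7.3; compounds incubated 12 min room temperature, polarization read. Free peptide defines full inhibition; unlabelled decapeptide titrated as control.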
TsaE inh: displaces an ADP probe from E. coli YjeE (TsaE). purified YjeE enzyme, qHTS inhibition assay. 0.05% of 71,000 active. Potency, µM
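Purified YjeE (10 uM) with BODIPY Texas Red-labeled ADP probe (2 uM); compounds pin-transferred, 15 min at room temperature. Binding inhibition read as decreased fluorescence polarization; ADP titration as control.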
HEK293 cAMP ctrl: counter-screen for TSHR agonists: cAMP increase in parental HEK293; Potency, µM (doses to about 57.1 µM), hits mostly activators; 2.5% of 73,000 active; parental HEK293 CNG cAMP sensor, membrane potential fluorescence; note: nearly all actives have a fitted effect of over 55% in size
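Parental HEK 293 cells stably expressing a cAMP-gated CNG channel were loaded with membrane potential dye containing 100 uM RO 20-1724 for 60 min. Compound added for 30 min; depolarization read as fluorescence intensity at 590 nm.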
TSHR agonist: activates the human thyroid stimulating hormone receptor | P16473 | 0.48% of 73,000 active | Potency, µM (top dose mostly 57.1 µM), actives largely listed as activators | HEK293-CNG-TSHR cells (CNG channel as cAMP sensor), membrane potential dye, cAMP; active = well fitted activation curve with a large enough effect in the main read-out, with a control signal flat, not every such curve was filed as active; inconclusive = small, poorly fitted or top-dose-only effect, or a change in a side signal; inactive = no such curve, though single readings can be large or run the other way; reference of the percent scale not stated here;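 note: the control signal comes from parental cells without the receptor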
Target sequence (P16473 whole entry, looked up): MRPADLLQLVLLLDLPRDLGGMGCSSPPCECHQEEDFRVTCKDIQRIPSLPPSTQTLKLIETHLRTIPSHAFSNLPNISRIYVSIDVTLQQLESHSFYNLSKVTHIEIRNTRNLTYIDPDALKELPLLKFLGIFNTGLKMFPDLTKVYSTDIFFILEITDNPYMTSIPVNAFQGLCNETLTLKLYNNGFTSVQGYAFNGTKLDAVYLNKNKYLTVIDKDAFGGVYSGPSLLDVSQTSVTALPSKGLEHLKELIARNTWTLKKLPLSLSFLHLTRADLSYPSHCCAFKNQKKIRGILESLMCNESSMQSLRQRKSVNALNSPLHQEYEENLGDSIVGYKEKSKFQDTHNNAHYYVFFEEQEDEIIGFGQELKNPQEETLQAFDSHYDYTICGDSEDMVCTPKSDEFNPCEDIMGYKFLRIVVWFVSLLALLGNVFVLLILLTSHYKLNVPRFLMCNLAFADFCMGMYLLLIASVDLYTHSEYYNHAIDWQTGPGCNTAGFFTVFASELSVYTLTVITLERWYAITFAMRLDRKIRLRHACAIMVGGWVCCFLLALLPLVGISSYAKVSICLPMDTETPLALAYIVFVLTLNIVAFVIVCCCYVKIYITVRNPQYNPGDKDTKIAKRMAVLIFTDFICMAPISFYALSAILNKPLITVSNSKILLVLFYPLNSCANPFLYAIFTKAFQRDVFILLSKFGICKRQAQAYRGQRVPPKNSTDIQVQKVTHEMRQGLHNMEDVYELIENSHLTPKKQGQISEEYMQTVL
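HEK 293 cells stably expressing TSHR and a cAMP-gated CNG channel; parental CNG-only cells as counterscreen. Cells preloaded 60 min with membrane potential dye plus 100 uM RO 20-1724, then compound 30 min; fluorescence read at 590 nm.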
Pol III holo inh: blocks replication by bacterial DNA polymerase III holoenzyme | Potency, µM (highest dose often 57.1 µM) | 0.25% of 71,000 active | reconstituted DNA polymerase III holoenzyme replication, biochemical
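Reconstituted *E. coli* holoenzyme (0.35 nM Pol III, 1 nM beta, 154 nM SSB, 2 nM primase) was preincubated with compound for 15 min at RT. Synthesis on 1.4 nM ssM13Gori ran 35 min, then was stopped with PicoGreen/EDTA and read as dsDNA fluorescence.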
Of the large screens only hits and unclear results are named; the others gave an inactive call; ! = repeats disagree. Unless noted, calls come from the whole dose curve; as a rule, active = well fitted curve in the direction sought with a large enough effect; inconclusive = small, poorly fitted or top-dose-only effect, or another doubt; inactive = no such curve, though single readings can be large; an effect the other way counts as inactive or inconclusive.

Oc1cc(Cl)c(Cl)c(Cl)c1Cl	HEK293 cAMP ctrl 40µM, TSHR agonist inconclusive
CCn1cc(C(=O)O)c(=O)c2ccc(Cc3ccccc3)nc21	HEK293 cAMP ctrl inconclusive, TSHR agonist inconclusive (no result: BRCT PPI green, BRCT inh red)
Oc1c(Cl)c(Cl)cc(Cl)c1Cl	HEK293 cAMP ctrl 40µM, TSHR agonist inconclusive
CCOC(=O)[C@@H]1[C@@H]2c3ccccc3-c3ccccc3[C@H]2C[C@H]1O	HEK293 cAMP ctrl inconclusive, TSHR agonist inconclusive
CCC/C=C(\CCC)C(NP(=O)(c1ccccc1)c1ccccc1)c1ccccc1 (stereo not given)	HEK293 cAMP ctrl inconclusive, TSHR agonist inconclusive
CNC(=O)[C@H]1C[C@@H]1[C@H](NP(=O)(c1ccccc1)c1ccccc1)c1ccccc1	HEK293 cAMP ctrl 16µM, TSHR agonist inconclusive
COC(=O)[C@@H]1C[C@@H]1[C@@H](NP(=O)(c1ccccc1)c1ccccc1)c1ccccc1	HEK293 cAMP ctrl 10µM, TSHR agonist inconclusive (no result: BRCT PPI green, BRCT inh red)
O=C1NCN(c2ccccc2)C12CCN(C[C@H]1COc3ccccc3O1)CC2	HEK293 cAMP ctrl inconclusive, TSHR agonist inconclusive
C=C[C@@H]1C[C@@]1(C)[C@@H](NP(=O)(c1ccccc1)c1ccccc1)c1ccccc1	HEK293 cAMP ctrl 5µM, TSHR agonist inconclusive
NC(=NCCc1ccc(I)cc1)SCCCc1cnc[nH]1	HEK293 cAMP ctrl inconclusive, TSHR agonist inconclusive
C[C@@H](O)CN(CCN(C[C@@H](C)O)C[C@@H](C)O)C[C@@H](C)O.O=[N+]([O-])O.[Cu]	none
Cc1nn(-c2ccccc2)c2c1C(c1ccc3c(c1)OCO3)SCC(=O)N2 (stereo not given)	TSHR agonist 10µM
NC(N)=Nc1ccc2[nH]c3c(c2c1)C[C@]1(O)[C@@H]2Cc4ccc(O)c5c4[C@]1(CCN2CC1CC1)[C@H]3O5	HEK293 cAMP ctrl 0.016µM, TSHR agonist inconclusive
C=C(C)[C@@H]1CN[C@H](C(=O)O)[C@H]1CC(=O)O	HEK293 cAMP ctrl inconclusive, TSHR agonist inconclusive (no result: BRCT PPI green, BRCT inh red)
COC(=O)[C@]1(C)C[C@H]1[C@H](NP(=O)(c1ccccc1)c1ccccc1)c1ccccc1	HEK293 cAMP ctrl inconclusive, TSHR agonist inconclusive
CC(C)=CCCC1(C)C=Cc2c(O)c3c(c(CC=C(C)C)c2O1)OC12C(CC4CC1C(C)(C)OC2(C/C=C(/C)C(=O)O)C4O)C3=O (stereo not given)	none (no result: TsaE inh, HEK293 cAMP ctrl, TSHR agonist, Pol III holo inh)
N#CC(C#N)=NNc1cccc(Cl)c1	HEK293 cAMP ctrl 0.63µM, TSHR agonist inconclusive (no result: TsaE inh, Pol III holo inh)
CC(C)c1ccc2c(c1)CC[C@H]1[C@@](C)(CN)CCC[C@@]21C	none
c1ccc(/N=C2\N=C(Nc3ccccn3)c3ccccc32)nc1	TSHR agonist 7.9µM
Oc1cc(Cl)c(Cl)c(Cl)c1	none
CSC([N-]/N=C/c1cccc(C)n1)=[S]=[Cu].CS[C@H]([S-])[N-]/N=C/c1cccc(C)n1	none
O=C(O)[C@@H]1C[C@H]1[C@@H](NP(=O)(c1ccccc1)c1ccccc1)c1ccccc1	none
c1cc(N2CCCC3(CCNCC3)C2)ccn1	HEK293 cAMP ctrl 2.5µM, TSHR agonist inconclusive
CN(CC1COc2ccccc2O1)c1nc(-c2cccnc2)nc2ccccc12 (stereo not given)	HEK293 cAMP ctrl 25µM, TSHR agonist inconclusive
O=C(NC[C@H]1CCCCN1)c1cc(OCC(F)(F)F)ccc1OCC(F)(F)F	HEK293 cAMP ctrl 4µM!, TSHR agonist inconclusive
COC(=O)[C@@H]1C[C@H]1[C@@H](NP(=O)(c1ccccc1)c1ccccc1)c1ccccc1	HEK293 cAMP ctrl 13µM, TSHR agonist inconclusive
c1cnc(N2CCCC3(CCNCC3)C2)nc1	none
CCCCOC(=O)c1ccccc1C(=O)OCc1ccccc1	HEK293 cAMP ctrl 16µM, TSHR agonist inconclusive
Oc1cc(Cl)c(Cl)cc1Cl	none (no result: TSHR agonist)
COC(=O)[C@H]1C[C@@H]1[C@H](NP(=O)(c1ccccc1)c1ccccc1)c1ccccc1	HEK293 cAMP ctrl 0.5µM, TSHR agonist inconclusive
C=C(C)CN1CC[C@@]23c4c5ccc(O)c4O[C@H]2c2[nH]c4ccccc4c2C[C@]3(O)[C@@H]1C5	none
c1ccc(N2CC3(CCNCC3)C2)cc1	HEK293 cAMP ctrl 10µM, TSHR agonist inconclusive

Bioassay records as filed in PubChem.
